Results published in PubChem BioAssay AID624331 (National Center for Advancing Translational Sciences (NCATS), 2012).
Inconclusive results are not listed. Values without a mark were called inactive. Calls of active or inactive are those of the source. Calls come from the whole dose curve; as a rule, active = well fitted activation curve with a large enough effect; inconclusive = small, poorly fitted or top-dose-only effect; inactive = no such curve, though single readings can be large or run the other way.

Assay: qHTS assay for re-activators of p53 using a Luc reporter: Hit Validation with no p53 Expressed; for activity change, positive = activation: 0% is about no effect
Settings: p53-null cells, luciferase reporter counter-screen; series mostly up to 46.1 µM; activity change, positive = activation: at the top concentration
In short: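 Without p53 expression, cells (1000/well, Opti-MEM + 10% FBS) were exposed 24 h at 37 deg C to compounds in a 1:5 series from 10 mM stock (top 46.1 µM in well). Luminescent signal read 10 min after Amplite addition; actives flag unspecific activation.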
Potency is the fitted concentration of half-maximal effect.

First: COc1cccc(/C=N/NC(=O)c2nc(-c3ccccc3)cc(-c3ccccc3)n2)c1O
Second: O=C(N/N=C(\c1ccccc1)c1ccccn1)c1ccccc1Cl
The “activity change, positive = activation” value of the first is higher: 2.35% for the first, -64.3% for the second.

Going from `Cc1cc(C(=O)Nc2ccc(Br)cn2)sc1C` to `Cc1cc(NC(=O)c2cccc(COc3ccc(Br)cc3)c2)no1`, the “activity change, positive = activation” value rises from -16.7% to -10.5%.

Going from `Cc1ccc(NC(=S)NCC2CCCO2)c(OC(F)F)c1` (centres undefined) to `Cc1ccc(NC(=O)Nc2ccccc2)c(Br)c1`, the “activity change, positive = activation” value falls from -4.01% to -27.1%.

Compared with `NC(=NCc1ccccc1)c1cccc([N+](=O)[O-])c1`, `Cc1ccccc1Cn1nnc(-c2cccc(C(=O)O)c2)n1` is higher in “activity change, positive = activation” value: -33.5% for the first, -24.8% for the second.

Compared with `Cn1ncc([N+](=O)[O-])c1C(=O)Nc1ccc(C2CCCCC2)cc1`, `CCOc1cc(S(=O)(=O)NC2CCCCCC2)ccc1F` is higher in “activity change, positive = activation” value: 2.99% for the first, 35.2% for the second.

Compared with `O=C(COc1ccc(Cl)cc1Cl)Nc1ccc(Cl)cn1`, `Cc1ccccc1OCC(=O)Nc1cccc2nsnc12` is higher in “activity change, positive = activation” value: -2.46% for the first, 37.9% for the second.

First: O=C(O)CCCC(=O)NCCc1ccncc1
Second: Cc1ccc2cc(CCNC(=O)c3ccco3)c(=O)[nH]c2c1C
The “activity change, positive = activation” value of the first is lower: 18.6% for the first, 82.1% for the second.

Compared with `Oc1ccccc1-c1cc(-c2ccc3c(c2)OCCO3)n[nH]1`, `C/C(=C\C(=O)c1ccccc1)Nc1ccc2c(c1)OCO2` is higher in “activity change, positive = activation” value: 30.1% for the first, 51.4% for the second.

Going from `CN(C)C(=O)c1ccc2c(c1[N+](=O)[O-])C(=O)c1ccccc1C2=O` to `CC(=O)NC1=C(Nc2ccc(N(C)C)cc2)C(=O)c2ccccc2C1=O`, the “activity change, positive = activation” value falls from 80.8% to 47.3%.

Compared with `COc1cc(CNC2CCCCCCC2)c(Br)cc1OCCO`, `c1nc(C2CCCCC2)cc2cc3c(cc12)OCO3` is higher in “activity change, positive = activation” value: 8.85% for the first, 34.3% for the second.

Compared with `Cc1c(C(=O)OC2CCC(C)CC2)[nH]c2c1C(=O)CCC2` (centres undefined), `Nc1c(C(=O)CSc2nc3ccccc3o2)c(=O)[nH]c(=O)n1C1CC1` is higher in “activity change, positive = activation” value: -14.1% for the first, -8.39% for the second.

Going from `Cc1ccc(S(=O)(=O)NCC(=O)N2CCc3ccccc3C2)cc1` to `COc1ccc(N2CCN(CC(=O)Nc3ccc(C)cc3)CC2)cc1`, the “activity change, positive = activation” value rises from -42.8% to -7.99%.

Compared with `Cc1cccc(C)c1Nc1c(-c2ccccn2)nc2ccccn12`, `Cc1ccc(-c2cc3nc(C)cc(NCc4ccco4)n3n2)cc1` is higher in “activity change, positive = activation” value: -50% for the first, 57.4% for the second.

Going from `Cn1ncc(Cl)c(Oc2ccc(C(C)(C)C)cc2)c1=O` to `COc1ccc2c(=O)c(-c3nc(C)cs3)coc2c1`, the “activity change, positive = activation” value falls from 9.17% to -21.3%.

Compared with `COc1ccccc1NC(CC(=O)c1ccccc1)C(=O)OCC(=O)c1ccc(C)c(C)c1` (centres undefined), `CC(=O)Nc1cccc(C(=O)N/N=C/c2ccccc2F)c1` is higher in “activity change, positive = activation” value: 61.6% for the first, 92.9% for the second.

Compared with `C/C(=N\NS(=O)(=O)c1ccc(Cl)cc1)c1ccc(NC(=O)c2ccco2)cc1`, `O=C(N/N=C/c1sc(=O)[nH]c1-[n+]1ccc2ccccc2c1)c1ccccc1[O-]` is lower in “activity change, positive = activation” value: -9.33% for the first, -12.2% for the second.

First: Cc1ccc(-c2nnc(SCc3ccccc3F)o2)cc1
Second: COc1ccc(N=C(N)SCc2ccccn2)cc1
The “activity change, positive = activation” value of the first is higher: 36.2% for the first, 12.5% for the second.

Going from `COc1ccc2cc3c(N)nn(C(=O)c4ccc(Cl)c([N+](=O)[O-])c4)c3nc2c1` to `O=C(NC1CC1)c1cccc(NC(=O)c2cn3ccccc3n2)c1`, the “activity change, positive = activation” value rises from -33.9% to -15.6%.

With `O=S(=O)(CCOc1ccccc1)c1nc2ccccc2[nH]1` the “activity change, positive = activation” value was -63.1%.

With `N#CC(Cc1ccccc1)(Cc1ccccc1)C(=O)NN` the Potency was 29.1 µM (active).
For `O=C(COC(=O)c1ccc(-c2nnc(-c3ccccc3)o2)cc1)c1ccccc1`, the Potency was 0.146 µM (active).
